Compound activity as filed in PubChem BioAssay.
TWEAK-Fn14 inh: inhibitors of TWEAK-Fn14 interaction signaling; AID 1159606; TWEAK-stimulated Fn14 reporter cells, luciferase luminescence, 8 h; inhibition, % at 10 µM; hit rate 2% among 360,000; in the data active = inhibition above about 50%
Peg3 promoter: Peg3 promoter activity inhibition; HeLa PEG-Prom luciferase reporter, luminescence, overnight; AID 588405; hit rate 1.7% among 360,000; inhibition, % at 20 µM;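 active = inhibition of at least 50% at 20 µM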
Shn3 3UTR inh: inhibitors of Schnurri-3 3'UTR reporter in osteoblasts; Clone20 osteoblast Shn3 3'UTR firefly luciferase, 24 h; inhibition, % at 12.5 µM; hit rate 0.52% among 360,000;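 active = mean inhibition of at least 75% with every replicate also reaching 75%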;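 note: 0% = median of neutral control wells and 100% = pilot-screen positive control compound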
TRPM1 prom inh: inhibitors of MITF-driven TRPM1 promoter in melanoma cells; SK-MEL-5 TRPM1 promoter luciferase, 24 h; inhibition, % at 12.5 µM; hit rate 0.83% among 330,000;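 active = mean inhibition across replicates of 60% or more, whatever share of single replicates reaches that level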
LMP1 NFkB inh: inhibitors of Epstein-Barr LMP1-induced NF-kappaB reporter; hit rate 0.69% among 350,000; inhibition, % at 12.5 µM; LMP1-induced NF-kappaB luciferase reporter cells, luminescence; in the data active = inhibition above about 41%;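 note: 0% = neutral control wells and 100% = reference inhibitor control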
TROY NFkB inh: inhibitors of TROY-dependent NF-kB signaling | inhibition, % at 10 µM | AID 1347056 | Q293 LMP1-TROYcd NF-kB luciferase reporter, 4 h | hit rate 0.98% among 360,000;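 active = compounds whose plate-normalised and pattern-corrected inhibition of the luciferase reporter signal at the single screening dose is 50% or more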
* marks the source's active call; other numbers are inactive results; / = no result given. Sampled rows, rich in hits. Any-hit rate of the full collection: about 4.1%.

SMILES	TWEAK-Fn14 inh	Peg3 promoter	Shn3 3UTR inh	TRPM1 prom inh	LMP1 NFkB inh	TROY NFkB inh
COc1ccccc1C(=O)Nc1nc(-c2ccc3c(c2)OCCO3)cs1	5	-38	-1	/	3	51*
COc1ccc(CC(N)c2csc(NC(=O)Nc3ccccc3Oc3ccccc3)n2)cc1 (configuration not stated)	-9	98*	15	/	/	16
N/C(=N\OC(=O)c1ccc2ccccc2c1)c1ccncc1	42	-265	-15	-89	-10	1
Cc1nc(C)c(-c2csc(Nc3ccc(Cl)cn3)n2)s1	57*	-190	-5	/	3	8
O=C(NC(=S)N1CCN(c2ccccn2)CC1)c1ccco1	-35	3	-10	4	54*	3
CC1SC(c2ccccc2)N(CC(O)c2ccc([N+](=O)[O-])cc2)C1=O (configuration not stated)	16	14	14	4	11	13
CC(C)n1nnnc1C1c2ccccc2C(=O)N1Cc1cccc(F)c1 (configuration not stated)	-8	/	/	/	/	13
c1cncc(-c2nnc(-c3cccnc3)nn2)c1	-2	-59	-27	-7	1	-31
CCCCOc1ccc(-c2cnc3ccccc3n2)cc1	79*	-284	36	-18	16	52*
O=C(Nc1nc(-c2ccccn2)cs1)c1ccc(Br)s1	-107	-68	93*	22	87*	-10
COCCN(CCOC)Cc1cc(=O)oc2cc(OC)ccc12	-5	-14	-10	/	/	-13
CCCN1C(=O)/C(=C/c2ccc3c(c2)OCO3)NC1=S	-1	-111	-1	14	6	35
CCC/C(C#Cc1ccsc1)=C1/c2ccccc2C(=O)N1c1ccccc1	40	-13	-22	7	-3	-64
C/C(=N\Nc1ccc(Cl)c(C(=O)O)c1)c1ccccn1	-4	-1	-36	-5	-8	-67
O=C(CSCc1cccc(Br)c1)N=Nc1c(O)[nH]c2ccccc12	-15	9	3	13	-16	7
NC(N)=N/N=C(\N=Nc1ccccc1)c1ccc(Cl)cc1	7	90*	5	40	-6	-15
CC(C)(C)c1ccccc1OCC(=O)Nc1ccccc1C(=O)NCc1cccnc1	28	49	2	3	0	33
COc1cc(C(=O)N/N=C/c2ccc(OC(=O)c3cccc(C)c3)cc2)ccc1O	-3	-21	-19	-9	-4	51*
O=C(NCCc1ccncc1)c1ccc2nc(Cc3cccc(Cl)c3)oc2c1	-30	15	15	10	-7	2
COc1ccc(CNc2nc3nc(C)cc(C)n3n2)cc1OC	10	26	9	1	-30	-6
Cc1cc(=O)[nH]c(SCC(=O)OCc2ccccc2)c1C#N	-33	-30	-15	-15	11	-9
COc1ccc(NC(=O)c2ccc(F)cc2)cc1S(=O)(=O)Nc1cc(C)ccc1Br	60*	54*	4	10	1	44
CCN1/C(=C/c2ccc3cccc(C)c3[n+]2CC)Sc2ccccc21	1	56*	51	72*	-3	42
Cc1ccc2c(c1)N(CCCC(=O)NCCCN1CCCCC1)C(=O)CO2	64*	12	-6	/	1	-7
Cc1ccc[n+](CC(=O)Nc2nc3ccccc3s2)c1	64*	-12	2	10	0	81*
SMILES	TWEAK-Fn14 inh	Peg3 promoter	Shn3 3UTR inh	TRPM1 prom inh	LMP1 NFkB inh	TROY NFkB inh
Cc1cc(NCCCn2ccnc2)n2ncc(-c3ccccc3)c2n1	99*	20	46	58	50*	81*
O=C(CCl)Nc1cccc(S(=O)(=O)N2CCCCCC2)c1	17	73*	-7	75*	-36	3
O=C(Nc1ccc(OCC(F)(F)C(F)F)c(C(F)(F)F)c1)c1ccccc1O	46	-60	79	63*	23	44
CC(=O)Nc1ccc(Sc2ccc([N+](=O)[O-])o2)cc1	95*	97*	99*	95*	-100	37
CC1CC(C)CN(C(=O)CCNC(=O)c2ccccc2Cl)C1 (configuration not stated)	1	-3	17	-2	1	-2
COc1cccc(-c2ccc3ncnc(N(C)Cc4ccco4)c3c2)c1	37	6	9	6	2	-23
C=C1C(=O)c2sccc2C(c2ccc(OC)c(OC)c2)C1COC(C)=O (configuration not stated)	100*	105*	99*	98*	79*	69*
Cc1cc(C)n(/N=C/c2ccc(C(C)C)cc2)c(=O)c1C#N	-13	-19	-70	1	10	5
COc1ccc(-c2cc(NC=O)c3ncc(-c4ccc(C(C)=O)cc4)n3c2)cc1OC	10	68*	10	/	/	16
Oc1ccccc1C1SC(c2ccccc2O)SC(c2ccccc2O)S1 (configuration not stated)	51*	105*	41	42	-13	81*
Cc1cc(NC(=O)Cn2nnc(-c3ccccc3NC(=O)c3ccccc3F)n2)no1	4	-1	8	-13	4	-2
Cc1ccc(CNC(=O)c2ccc3c(c2)NC(=O)CS3)cc1	-7	-4	-3	11	-7	28
Cc1ccccc1/C=N/Nc1nc2ccccc2[nH]1	7	-234	-60	-36	-16	-29
O=C(O)/C=C\C(=O)NNC(=O)c1cc(-c2ccccc2)n[nH]1	-8	11	8	-2	2	4
COc1ccc(-c2cc(C(F)(F)F)c3c(N)c(C(=O)NCCSC)sc3n2)cc1	-8	21	35	8	-15	5
Fc1ccccc1C1CC(c2ccco2)=Nc2ccccc2S1 (configuration not stated)	53*	-169	-64	5	-46	43
Cc1ccc(-n2[nH]c(=O)c3cccnc32)cc1	8	-10	-5	9	-5	-4
CC1(C)Cc2c(sc3c2c(=O)n(Cc2ccccc2)c2nncn32)CO1	-8	3	7	-5	54*	9
Cc1ccc(CNC(=O)C2CCC(=O)N2Cc2ccc(F)cc2)cc1 (configuration not stated)	-18	-33	-13	4	-2	5
Cc1ccnc(NC(c2ccccc2O)c2oc(CO)cc(=O)c2O)c1 (configuration not stated)	-3	-24	-8	0	-2	-13
COCCn1c(SCC(=O)c2ccc3c(c2)OCCO3)nnc1-c1ccoc1C	10	-3	-1	14	-6	15
